# According to the supplement of paper PMC11732987, “Enantioselective OTUD7B fragment discovery through chemoproteomics screening and high-throughput optimisation” (Communications Chemistry, 2025):
# Unmarked numbers belong to inactive results.
# Tests used:
# Experiment in all cases: log2 ratio of Biotin-Ahx-Ub-VS probe labelling (fragment/DMSO); higher = less target engagement (more negative = stronger competition), active = hit call of the paper (q ≤ 0.05, log2 ratio ≤ -1)
# Conditions in all cases: compound concentration: 200 uM; treatment time: 3 h
# [1] = molecular target: T1, OTUD6B (UniProt Q8N6M0)
# T1 sequence (whole entry): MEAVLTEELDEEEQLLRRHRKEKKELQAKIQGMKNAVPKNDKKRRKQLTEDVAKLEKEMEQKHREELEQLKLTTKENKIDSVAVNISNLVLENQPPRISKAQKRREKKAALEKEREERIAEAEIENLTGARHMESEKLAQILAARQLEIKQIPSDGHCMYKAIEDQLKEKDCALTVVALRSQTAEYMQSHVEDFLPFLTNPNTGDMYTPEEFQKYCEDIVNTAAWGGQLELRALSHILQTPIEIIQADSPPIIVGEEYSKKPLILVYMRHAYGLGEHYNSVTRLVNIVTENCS
# In short: (§1)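 Each value is an average log2 ratio of fragment to vehicle, tested by unpaired t-test. The underlying Spectronaut label-free quantities were global-median-normalised, and only proteins with ≥2 unique peptides were included. Triplicate HEK293T lysate samples (495 µg) were exposed to fragment at 200 µM or vehicle for 3 h, then to Biotin-Ahx-Ub-VS at 0.5 µM final for 1 h, before NeutrAvidin enrichment of labelled DUBs, LysC and trypsin digestion, and diaPASEF LC-MS/MS.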
# [2] = molecular target: T2, OTUD7B (UniProt Q6GQQ9)
# T2 sequence (whole entry): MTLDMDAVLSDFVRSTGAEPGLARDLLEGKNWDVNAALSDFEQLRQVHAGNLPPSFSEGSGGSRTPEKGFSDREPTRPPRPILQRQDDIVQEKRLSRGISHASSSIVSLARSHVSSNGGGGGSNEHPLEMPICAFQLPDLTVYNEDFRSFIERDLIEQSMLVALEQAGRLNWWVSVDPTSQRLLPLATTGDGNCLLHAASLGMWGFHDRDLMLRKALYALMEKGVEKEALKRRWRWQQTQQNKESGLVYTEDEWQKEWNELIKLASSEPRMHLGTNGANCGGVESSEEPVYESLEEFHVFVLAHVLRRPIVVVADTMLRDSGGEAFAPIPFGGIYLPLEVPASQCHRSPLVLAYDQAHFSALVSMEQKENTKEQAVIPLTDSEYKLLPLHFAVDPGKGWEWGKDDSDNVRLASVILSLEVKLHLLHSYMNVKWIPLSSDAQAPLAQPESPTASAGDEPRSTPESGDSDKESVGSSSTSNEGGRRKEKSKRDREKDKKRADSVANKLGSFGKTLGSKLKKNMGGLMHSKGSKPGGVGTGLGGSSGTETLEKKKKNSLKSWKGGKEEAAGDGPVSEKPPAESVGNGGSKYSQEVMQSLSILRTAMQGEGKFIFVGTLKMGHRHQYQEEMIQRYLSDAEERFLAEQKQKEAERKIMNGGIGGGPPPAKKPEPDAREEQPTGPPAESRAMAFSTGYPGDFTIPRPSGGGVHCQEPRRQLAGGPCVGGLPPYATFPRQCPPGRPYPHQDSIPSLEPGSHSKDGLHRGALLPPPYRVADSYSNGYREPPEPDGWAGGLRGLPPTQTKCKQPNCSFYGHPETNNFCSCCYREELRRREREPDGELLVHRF
# In short: as §1
# [3] = molecular target: PRPF8 (UniProt Q6P2Q9)
# In short: as §1
# [4] = molecular target: T3, PSMD7 (UniProt P51665)
# T3 sequence (whole entry): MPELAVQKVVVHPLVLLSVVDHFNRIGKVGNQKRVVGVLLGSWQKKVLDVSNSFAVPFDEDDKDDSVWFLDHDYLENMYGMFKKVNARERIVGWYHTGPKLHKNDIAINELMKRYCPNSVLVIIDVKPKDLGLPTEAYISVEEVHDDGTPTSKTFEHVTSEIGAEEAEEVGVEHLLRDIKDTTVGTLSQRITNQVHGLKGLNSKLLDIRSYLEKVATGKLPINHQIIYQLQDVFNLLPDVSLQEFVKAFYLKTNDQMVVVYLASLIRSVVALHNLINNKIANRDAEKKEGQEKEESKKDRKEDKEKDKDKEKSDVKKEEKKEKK
# In short: as §1
# [5] = molecular target: UCHL1 (UniProt P09936)
# UCHL1, sequence (P09936 whole entry, looked up): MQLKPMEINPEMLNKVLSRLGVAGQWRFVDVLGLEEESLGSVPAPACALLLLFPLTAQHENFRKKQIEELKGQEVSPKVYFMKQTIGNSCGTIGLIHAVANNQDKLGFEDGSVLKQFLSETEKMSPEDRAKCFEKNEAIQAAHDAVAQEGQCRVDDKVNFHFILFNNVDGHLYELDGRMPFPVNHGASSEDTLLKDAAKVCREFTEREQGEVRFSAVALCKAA
# In short: as §1
# [6] = molecular target: T4, UCHL3 (UniProt P15374)
# T4 sequence (whole entry): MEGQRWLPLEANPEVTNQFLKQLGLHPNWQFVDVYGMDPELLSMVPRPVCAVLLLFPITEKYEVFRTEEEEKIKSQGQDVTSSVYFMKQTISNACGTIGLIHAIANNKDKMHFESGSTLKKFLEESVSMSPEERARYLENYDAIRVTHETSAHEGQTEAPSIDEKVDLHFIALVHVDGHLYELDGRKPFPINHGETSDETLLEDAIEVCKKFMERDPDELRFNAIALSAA
# In short: as §1
# [7] = molecular target: T5, UCHL5 (UniProt Q9Y5K5)
# T5 sequence (whole entry): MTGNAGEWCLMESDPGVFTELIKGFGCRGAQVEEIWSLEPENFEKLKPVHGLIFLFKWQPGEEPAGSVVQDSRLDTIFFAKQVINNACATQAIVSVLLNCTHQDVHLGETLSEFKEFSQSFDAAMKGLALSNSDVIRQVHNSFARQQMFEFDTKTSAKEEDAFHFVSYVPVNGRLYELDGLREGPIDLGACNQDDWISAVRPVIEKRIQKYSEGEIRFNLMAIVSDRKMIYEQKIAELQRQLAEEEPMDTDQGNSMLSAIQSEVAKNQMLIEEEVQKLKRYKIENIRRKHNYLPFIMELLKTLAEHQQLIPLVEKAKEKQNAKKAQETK
# In short: as §1
# [8] = molecular target: USP10 (UniProt Q14694)
# USP10, sequence (Q14694 whole entry): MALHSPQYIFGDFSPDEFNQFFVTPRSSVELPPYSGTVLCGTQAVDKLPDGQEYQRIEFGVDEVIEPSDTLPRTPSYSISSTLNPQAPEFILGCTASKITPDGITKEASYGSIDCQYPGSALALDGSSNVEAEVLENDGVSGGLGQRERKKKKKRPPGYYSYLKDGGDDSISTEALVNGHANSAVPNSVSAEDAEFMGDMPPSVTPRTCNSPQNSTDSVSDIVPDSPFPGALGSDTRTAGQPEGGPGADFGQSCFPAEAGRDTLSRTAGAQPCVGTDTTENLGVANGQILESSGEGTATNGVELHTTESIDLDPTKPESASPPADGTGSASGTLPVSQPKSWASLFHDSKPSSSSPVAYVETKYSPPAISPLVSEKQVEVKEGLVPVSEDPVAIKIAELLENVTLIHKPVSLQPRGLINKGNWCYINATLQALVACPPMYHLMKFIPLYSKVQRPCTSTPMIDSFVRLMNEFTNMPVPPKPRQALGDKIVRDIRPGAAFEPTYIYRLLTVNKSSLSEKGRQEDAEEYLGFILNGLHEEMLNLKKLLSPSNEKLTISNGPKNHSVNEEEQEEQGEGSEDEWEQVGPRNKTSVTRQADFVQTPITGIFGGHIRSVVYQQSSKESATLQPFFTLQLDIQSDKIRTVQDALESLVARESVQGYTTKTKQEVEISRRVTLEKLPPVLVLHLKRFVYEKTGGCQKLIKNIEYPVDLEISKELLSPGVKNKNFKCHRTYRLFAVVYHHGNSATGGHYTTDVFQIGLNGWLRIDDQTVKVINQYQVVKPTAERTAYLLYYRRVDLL
# In short: as §1
# [9] = molecular target: T6, USP15 (UniProt Q9Y4E8)
# T6 sequence (whole entry): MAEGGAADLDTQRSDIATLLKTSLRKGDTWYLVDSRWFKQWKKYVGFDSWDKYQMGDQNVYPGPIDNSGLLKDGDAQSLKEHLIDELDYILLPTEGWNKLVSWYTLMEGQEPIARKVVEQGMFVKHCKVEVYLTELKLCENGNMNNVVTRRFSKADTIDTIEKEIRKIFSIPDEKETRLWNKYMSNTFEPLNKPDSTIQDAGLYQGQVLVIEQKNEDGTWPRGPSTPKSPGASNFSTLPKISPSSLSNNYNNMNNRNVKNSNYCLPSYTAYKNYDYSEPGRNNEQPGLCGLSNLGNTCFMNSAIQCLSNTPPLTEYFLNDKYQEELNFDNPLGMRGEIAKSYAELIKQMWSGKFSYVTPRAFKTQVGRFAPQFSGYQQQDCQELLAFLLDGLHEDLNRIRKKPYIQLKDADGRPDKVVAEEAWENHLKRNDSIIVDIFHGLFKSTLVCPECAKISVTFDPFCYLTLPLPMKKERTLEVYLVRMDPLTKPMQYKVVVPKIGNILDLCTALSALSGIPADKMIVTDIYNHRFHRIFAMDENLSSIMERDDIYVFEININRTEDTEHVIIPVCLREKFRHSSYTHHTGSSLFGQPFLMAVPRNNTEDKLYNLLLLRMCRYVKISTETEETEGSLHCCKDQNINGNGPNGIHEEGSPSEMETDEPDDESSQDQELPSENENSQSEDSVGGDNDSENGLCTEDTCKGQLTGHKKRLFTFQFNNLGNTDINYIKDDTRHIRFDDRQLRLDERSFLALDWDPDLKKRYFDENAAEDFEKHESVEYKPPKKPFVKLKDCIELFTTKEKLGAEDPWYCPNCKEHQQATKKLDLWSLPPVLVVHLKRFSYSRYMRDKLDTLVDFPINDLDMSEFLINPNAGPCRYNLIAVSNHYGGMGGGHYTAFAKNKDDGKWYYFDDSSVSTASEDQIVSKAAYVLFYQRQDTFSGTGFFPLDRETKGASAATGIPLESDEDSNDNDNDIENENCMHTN
# In short: as §1
# [10] = molecular target: USP16 (UniProt Q9Y5T5)
# USP16, sequence (Q9Y5T5 whole entry, looked up): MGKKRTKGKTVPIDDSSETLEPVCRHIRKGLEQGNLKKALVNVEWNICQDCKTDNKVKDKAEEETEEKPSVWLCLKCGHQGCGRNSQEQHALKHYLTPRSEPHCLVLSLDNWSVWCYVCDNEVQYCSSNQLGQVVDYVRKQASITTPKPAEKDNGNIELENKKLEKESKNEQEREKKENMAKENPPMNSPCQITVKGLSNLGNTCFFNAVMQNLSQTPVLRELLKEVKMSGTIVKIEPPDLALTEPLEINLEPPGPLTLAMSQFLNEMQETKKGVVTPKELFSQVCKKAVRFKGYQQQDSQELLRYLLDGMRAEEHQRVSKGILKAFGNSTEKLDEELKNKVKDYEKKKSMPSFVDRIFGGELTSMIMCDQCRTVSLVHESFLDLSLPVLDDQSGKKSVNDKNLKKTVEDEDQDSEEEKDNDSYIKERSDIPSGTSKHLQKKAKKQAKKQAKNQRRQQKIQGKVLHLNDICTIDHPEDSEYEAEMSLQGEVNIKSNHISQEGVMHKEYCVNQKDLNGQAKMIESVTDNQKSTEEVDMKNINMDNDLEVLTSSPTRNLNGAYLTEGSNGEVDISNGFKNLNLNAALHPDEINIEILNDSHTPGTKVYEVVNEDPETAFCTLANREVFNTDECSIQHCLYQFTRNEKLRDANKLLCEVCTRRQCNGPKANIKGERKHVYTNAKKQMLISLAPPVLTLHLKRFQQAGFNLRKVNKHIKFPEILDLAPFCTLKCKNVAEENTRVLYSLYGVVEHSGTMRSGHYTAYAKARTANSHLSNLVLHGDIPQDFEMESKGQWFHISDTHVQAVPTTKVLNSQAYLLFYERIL
# In short: as §1
compound,measurement,setting,value
Cc1nc(CNC(=O)CCl)c2ccccn12.Cl,log2 ratio of Biotin-Ahx-Ub-VS probe labelling,[1],-0.000255
same,log2 ratio of Biotin-Ahx-Ub-VS probe labelling,[2],-0.458
same,log2 ratio of Biotin-Ahx-Ub-VS probe labelling,[3],-0.14
same,log2 ratio of Biotin-Ahx-Ub-VS probe labelling,[4],-0.132
same,log2 ratio of Biotin-Ahx-Ub-VS probe labelling,[5],-1.12 (active)
same,log2 ratio of Biotin-Ahx-Ub-VS probe labelling,[6],-0.319
same,log2 ratio of Biotin-Ahx-Ub-VS probe labelling,[7],-0.224
same,log2 ratio of Biotin-Ahx-Ub-VS probe labelling,[8],-0.121
same,log2 ratio of Biotin-Ahx-Ub-VS probe labelling,[9],-0.398
same,log2 ratio of Biotin-Ahx-Ub-VS probe labelling,[10],-0.0983
